Screening results deposited in PubChem BioAssay by National Center for Advancing Translational Sciences (NCATS).
In the library only some 3.6% were active in any assay of this set; here they are far more common.
TSHR agonist = TSH receptor (human) agonism; P16473; HEK293-CNG-TSHR cells (CNG channel as cAMP sensor), membrane potential dye, cAMP; Potency, µM (series often up to 57.1 µM), for the others: at the highest dose activation, most hits filed as activators; hit rate 0.48% among 73,000; active = well fitted activation curve with a large enough effect in the main read-out, with a control signal flat, not every such curve was filed as active; inconclusive = small, poorly fitted or top-dose-only effect, or a change in a side signal; inactive = no such curve, though single readings can be large or run the other way; % of control where 0% means no effect;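 also: the control signal comes from parental cells without the receptor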
Target sequence (P16473 whole entry, looked up): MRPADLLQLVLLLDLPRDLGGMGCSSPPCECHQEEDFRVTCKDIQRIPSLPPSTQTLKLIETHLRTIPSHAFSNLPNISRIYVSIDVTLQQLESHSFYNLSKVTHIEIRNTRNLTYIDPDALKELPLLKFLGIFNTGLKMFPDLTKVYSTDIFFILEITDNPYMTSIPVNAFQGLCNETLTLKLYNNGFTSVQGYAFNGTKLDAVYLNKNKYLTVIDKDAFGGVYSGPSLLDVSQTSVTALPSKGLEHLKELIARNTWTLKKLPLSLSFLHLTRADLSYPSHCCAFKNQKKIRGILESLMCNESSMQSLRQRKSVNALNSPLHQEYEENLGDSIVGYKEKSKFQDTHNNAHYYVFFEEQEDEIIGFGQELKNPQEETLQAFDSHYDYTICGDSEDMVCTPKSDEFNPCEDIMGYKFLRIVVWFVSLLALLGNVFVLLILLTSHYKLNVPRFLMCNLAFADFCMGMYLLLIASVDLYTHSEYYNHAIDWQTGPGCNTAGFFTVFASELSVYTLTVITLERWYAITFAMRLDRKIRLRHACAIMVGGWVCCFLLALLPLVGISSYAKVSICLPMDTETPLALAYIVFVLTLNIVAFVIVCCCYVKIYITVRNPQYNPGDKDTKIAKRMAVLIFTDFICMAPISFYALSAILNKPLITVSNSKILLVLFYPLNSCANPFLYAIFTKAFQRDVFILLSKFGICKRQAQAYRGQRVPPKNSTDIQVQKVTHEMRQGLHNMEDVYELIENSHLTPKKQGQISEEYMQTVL
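HEK 293 cells stably expressing TSHR and a modified CNG channel, with CNG-only parental cells as counterscreen, were preloaded 60 min at room temperature with membrane potential dye containing 100 uM RO 20-1724. Compound exposure was 30 min, and depolarization was read as fluorescence at 590 nm.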
CRE-bla Fsk = modulators of forskolin-stimulated CRE signaling in CHO cells; Potency, µM (top dose mostly 38.2 µM), without a hit: top-dose activity change, negative = inhibition, most hits filed as activators; hit rate 2.5% among 71,000; CHO CRE-bla reporter (cAMP response element driving beta-lactamase), forskolin EC10, beta-lactamase ratio; active = well fitted activation curve with a large enough effect in the signal ratio, with a control signal flat, not every such curve was filed as active; inconclusive = small, poorly fitted or top-dose-only effect, or effect the other way, or a change in a side signal; the % refers to the signal ratio; also: % of control where 0% means no effect
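qHTS titration format; CRE-bla CHO reporter; stimulus EC10 NKH 477, a water-soluble forskolin. Read: CCF4 460/530 nm ratio. Potency expressed as AC50 for activators or inhibitors.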
HEK293 cAMP cs = parental HEK293 cAMP activation (counter-screen); parental HEK293 CNG cAMP sensor, membrane potential fluorescence; Potency, µM (highest dose often 57.1 µM), for inactives: at the top dose activation, most hits filed as activators; hit rate 2.5% among 73,000; also: % of control where 0% means no effect; nearly all actives have a fitted effect of over 55% in size
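Counterscreen for endogenous-receptor signalling: CNG-channel HEK 293 cells report cAMP rise by membrane depolarization. After 60 min dye equilibration with 100 uM RO 20-1724, compounds incubated 30 min before bottom-read fluorescence at 590 nm.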
ERK AVP block = inhibitors of vasopressin-stimulated ERK signaling pathway | hit rate 0.99% among 72,000 | HEK293-V1b, vasopressin-stimulated pERK AlphaScreen | AID 995 | Potency, µM (doses to about 57.5 µM), inactives show at the highest dose activity, negative = inhibition, usual class: inhibitors; also: % is scaled to controls: 0 for no effect and ±100 for the full control effect; nearly all actives have a fitted effect of over 55% in size
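Overnight-seeded V1b-HEK293 cells in 1% FBS got compound, then vasopressin (25 nM final, 5 min, 37C), then lysis buffer. AlphaScreen detection of phospho-ERK; activity normalized to basal and full-stimulation controls.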
IkB signaling = suppresses IkB signaling in ABC-DLBCL reporter cells. Potency, µM (series often up to 57.1 µM), for inactives: at the top dose IkBa stabilization activation. ABC-DLBCL IkBa-CBG/CBR dual luciferase ratio, 4 h; response scale: scaled: untreated 0%, proteasome inhibitor 100%. hit rate 0.04% among 110,000; active = well fitted curve in the direction sought with a large enough effect in the signal ratio, not every such curve was filed as active; inconclusive = small, poorly fitted or top-dose-only effect, or a change in a side signal; the % refers to the signal ratio;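 also: the direction sought is a rising ratio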
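In this assay, an IκBα–CBG68 fusion accumulates when IKK-driven degradation is blocked; native CBR normalizes for cell number. OCI-Ly3 cells were treated 4 h with compound and doxycycline, then green and red light read after Chroma-Glo addition.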
Starred values were filed as active, the others as inactive; ? = inconclusive; nt = not tested or not shown; [ ] = another dose, or the depositor's remark. Unless noted, calls follow the shape of the dose curve; as a rule, active = well fitted curve in the direction sought with a large enough effect; inconclusive = small, poorly fitted or top-dose-only effect, or another doubt; inactive = no such curve, though single readings can be large; an effect the other way counts as inactive or inconclusive. Potency is read from the fitted curve at half-maximal effect.

SMILES | TSHR agonist | CRE-bla Fsk | HEK293 cAMP cs | ERK AVP block | IkB signaling
Cn1c(C(=O)NCC2CCCO2)cc2c(=O)n3ccccc3nc21 (stereo unspecified) | -5% | 2.5µM* | 4% | 8% | -2%
COc1ccc(OC)c(NC(=O)C2COc3ccccc3O2)c1 (stereo unspecified) | nt | 8% | 57% | -9% | 0%
COc1ccc(-c2c(C#N)c(SCC(=O)Nc3ccc(C)c(C)c3)nc(C)c2C(=O)Nc2ccccc2)cc1OC | nt | nt | nt | nt | 5%
CC(C)Cc1cc(-c2ccco2)c(C#N)c(N)n1 | ? | 1.6µM* | ? | -18% | -1%
O=C(CSc1nc2ccccc2c(=O)n1-c1ccccc1)NCc1ccco1 | ? | 10% | 25µM* | 9% | -3%
COc1nc(-c2ccccc2)ccc1-c1noc(COc2ccccc2)n1 | ? | ? | 32µM* | 48% | 2%
CCSC[C@@H](N)C(=O)O | 1%[11.4 µM] | 9%[7.6 µM] | -10%[11.4 µM] | -4%[11.5 µM] | 2%[11.4 µM]
O=C(CC1N=C2c3ccccc3N=C(SCc3ccc(F)cc3)N2C1=O)NCc1ccc2c(c1)OCO2 (stereo unspecified) | nt | nt | nt | nt | 1%
COc1ccc(-c2nn(C)c3sc(C(=O)N4CCOCC4)cc23)cc1OC | 7% | 10µM* | 4% | ? | 3%
CCn1cnc2scc(-c3ccccc3)c2c1=O | ? | 12% | ? | -10% | 2%
CCOC(=O)c1c(C)oc2ccc(NS(=O)(=O)c3ccc4c5c(cccc35)C(=O)N4)cc12 | 25µM* | ? | 10% | ? | ?
Cc1cccc(NC(=O)c2sc3nc4c(cc3c2N)CCCCCC4)c1C | nt | nt | nt | nt | 2.5µM*
Cc1cccc(CSc2nncc(=O)[nH]2)c1 | 22% | ? | 21% | -13% | -2%
COc1ccc(Oc2ncc3nc(-c4cccs4)c(=O)n(Cc4cccs4)c3n2)cc1 | ? | 3.2µM* | ? | 41% | 2%[11.4 µM]
c1ccc(Nc2ncnc3ccc(-c4ccoc4)cc23)cc1 | ? | ? | ? | -18% | 2%[11.4 µM]
O=C(O)c1ccc(S(=O)(=O)Cc2ccccc2)cc1 | ? | 3% | 3.2µM* | 17% | 0%
Nc1nc(SCc2ccccc2)c2ncn(Cc3ccccc3)c2n1 | -2%[11.4 µM] | 13%[7.6 µM] | 6%[11.4 µM] | -16%[11.5 µM] | 3%[11.4 µM]
NC(=O)c1cnn2c(C(F)(F)F)cc(-c3ccccc3)nc12 | 12% | ? | 1% | ? | -4%
Cc1ccc(-n2c(=O)c(C#N)cc3c(=O)n4ccccc4nc32)cc1 | 0% | 2.5µM* | -2% | 22% | 1%
COc1cccc(-n2c(SCC(=O)c3ccccc3)nc3c([nH]c4ccccc43)c2=O)c1 | nt | nt | nt | nt | 2%
Cn1c(C(=O)NCCC2=CCCCC2)cc2c(=O)n3ccccc3nc21 | 7% | 1.6µM* | 8% | 7% | 0%
OC(COc1ccc2cc(Br)ccc2c1)CN1CCN(c2ccccn2)CC1 (stereo unspecified) | 12% | -4% | 18% | 25µM* | ?
Oc1cccc(Nc2ccccc2)c1 | ? | -4% | -17% | 2% | 1%
CCCn1c(SCc2ccc(Cl)cc2)nc2c1c(=O)[nH]c(=O)n2C | ? | 13µM* | ? | -22% | ?
O=C(NC1CCCCC1)NC1CCN(S(=O)(=O)Cc2ccccc2)CC1 | -18% | 1% | 9% | 26% | -2%
Cc1nc(SCC(=O)Nc2cc(C)on2)c2c(=O)n(C)c(=O)n(C)c2n1 | -1% | 2µM* | 3% | nt | 0%
Cc1ccc(C23CC4CC(CC(NC(=O)N5CCN(C)CC5)(C4)C2)C3)cc1 | 10% | -2% | 5% | -14% | 2%
CC1CCC2C(C1)c1sc(=O)[nH]c1SC2(C)C (stereo unspecified) | nt | 10µM* | 21% | 8% | 1%
CCOc1ccc(CNC(=O)Cc2ccc(NC(=O)N3CCCCc4ccccc43)cc2)cc1OC | nt | nt | nt | nt | 1%
